Bioassay records from PubChem BioAssay.
CHX counter: counter-screen for Shiga toxin inhibitors: cycloheximide protein synthesis inhibition | AID 2314 | cell reporter, cycloheximide protein synthesis inhibition counterscreen | max response, % | actives 12% (n = 300,000); in the data active = max response mostly above about 13%, no sharp cut-off; inactive = mostly below about 14%; also: read at 38.3 µM for the half of the compounds with a filed dose; 0% is about no effect
Shiga inhibitor: Shiga toxin inhibition | Vero cells, Shiga toxin protein synthesis inhibition reporter | inhibition, % at 38.7 µM | actives 9.2% (n = 290,000); in the data active = inhibition mostly above about 28%, no sharp cut-off; inactive = mostly below about 43%; also: 0% is about no effect
Pf growth 48h: P. falciparum growth inhibition at 48 hours (one generation); actives 5.9% (n = 310,000); P. falciparum luciferase growth in erythrocytes, 48 h; Potency, µM (top dose mostly 28.7 µM), for the others: at the top dose activity change, negative = inhibition, usual class: inhibitors; AID 504832; also: potency is read from the fitted curve at half-maximal effect; % is scaled to controls: 0 for no effect and ±100 for the full control effect
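Luciferase-expressing P. falciparum in infected erythrocytes (2% hematocrit, 0.1% parasitemia final) in RPMI 1640/0.5% Albumax were exposed to compound for 48 hours at 37 C, 5% CO2; growth read as luminescence.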
SARS PLpro yeast: blocks SARS-CoV papain-like protease in a yeast assay; S. cerevisiae expressing SARS-CoV PLpro, growth rescue; Potency, µM (doses to about 32.9 µM), for inactives: at the highest dose activity, positive = growth rescue, usual class: activators; actives 0.19% (n = 330,000); AID 485353; calls by dose curve; also: potency is read from the fitted curve at half-maximal effect; 0% is about no effect; nearly all actives have a fitted effect of over 55% in size
AMA1 RON2 block: AMA1-RON2 (P. falciparum) interaction inhibition | AlphaScreen AMA1-biotinylated RON2 peptide binding | Potency, µM (doses to about 58.2 µM), inactives show at the top dose activity change, negative = inhibition, most hits filed as inhibitors | actives 0.2% (n = 360,000) | AID 720542;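 also: potency is read from the fitted curve at half-maximal effect; 0% = vehicle wells and -100% = peptide control; nearly all actives have a fitted effect of over 45% in size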
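AMA1 (3D7) with his tag at 25 nM final met compounds first, then biotinylated RON2 peptide at 25 nM; detection used donor plus acceptor beads, 10 µg/mL apiece, read by AlphaScreen after 30 min at room temperature.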
Pf growth 96h: P. falciparum growth inhibition at 96 hours. actives 6.9% (n = 320,000). Potency, µM (highest dose often 28.7 µM), inactives show at the highest dose activity change, negative = inhibition, usual class: inhibitors. P. falciparum luciferase reporter growth, 96 h; also: potency is read from the fitted curve at half-maximal effect; % is scaled to controls: 0 for no effect and ±100 for the full control effect
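P. falciparum expressing integrated firefly luciferase grown in erythrocytes (2% hematocrit, 0.05% parasitemia final) with compounds for 96 hours at 37 C, 5% CO2. Growth inhibition read as loss of luminescence after adding luciferase detection reagent.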
* marks the source's active call; other numbers are inactive results; u = inconclusive; x = not tested or not shown; ! = not confirmed by another sample; [ ] = dose if it differs, or a comment. Sampled rows, rich in hits. Any-hit rate of the full collection: about 19%. Unless noted, calls follow the shape of the dose curve; as a rule, active = well fitted curve in the direction sought with a large enough effect; inconclusive = small, poorly fitted or top-dose-only effect, or another doubt; inactive = no such curve, though single readings can be large; an effect the other way counts as inactive or inconclusive.

SMILES	CHX counter	Shiga inhibitor	Pf growth 48h	SARS PLpro yeast	AMA1 RON2 block	Pf growth 96h
CC(C)(C)c1cc(CN2CCCCC2)cc(C(C)(C)C)c1O	-2	-11	-10%	1%	x	x
CCOC(=O)N/N=C/c1c(F)cccc1F	25*	35*	37%	-12%	50%	66%
COc1ccc(/C=C/C(=O)N2CCN(c3ccccn3)CC2)c2ccccc12	-1	-6	350%	-8%	-23%	-18%
COc1ccc(OC)c(NC(=O)C2CCCN2C(=O)OCc2ccccc2)c1 (stereo not drawn)	5	9	13µM*	3%	-9%	15%
COCCn1c(SCC(=O)Nc2ccc(F)cc2)nc2ccccc2c1=O	2	3	-30%	-1%	0%	0%
CCOc1ncccc1C(=O)NCCc1ccc(Cl)cc1	2	1	-13%[0.00184 µM]	-3%	29%	-16%
C[N+](C)(CC#Cc1ccccc1)CC(=O)c1ccccc1	-1	-5	u	-4%	-5%	170%
CC(CC(=O)Nc1ccc(F)cc1)S(=O)(=O)c1ccc2c(c1)NC(=O)CO2 (stereo not drawn)	-2	-8	2%	3%	-7%	u
CCCCNC(=O)c1onc(CSc2ccccc2)c1C(=O)NCCCC	x	x	u	1%	15%	12µM*
COc1cc(OC)cc(OCC(O)Cn2ccnc2)c1 (stereo not drawn)	-2	10	1%	-4%	1%	u
O=C(O)c1cccc(N/N=C/c2cccc3ccccc23)c1	74*	165*	167%	1%	-6%	327%
CC(C)c1nnc(SCC(=O)NC(C)(C)C)n1C	-2	18	27%	-1%	25%	u
CCN(c1ccc2c(c1)OCO2)S(=O)(=O)c1cc(Br)cc2c1N(C(C)=O)CC2	-3	15	u	-14%	18%	9.3µM*
COc1ccc(-c2cc(CN3C(=O)c4ccccc4C3=O)on2)cc1	x	x	x	x	1%	x
CCCCc1nnc(SCC(=O)Nc2nccs2)n1C	2	15	23%	-2%	-9%	10µM*
O=c1[nH]c2ccc([N+](=O)[O-])cc2nc1/C=C(\O)c1ccccc1	-2	-3	32%	0%	0%	89%
N#C/C(C(=O)N1CCCCC1)=C1\Nc2ccccc2S1	37*	58*	74%	-16%	24%	-1%
CC(=O)Nc1ccc(S(=O)(=O)NCC(=O)Nc2ccc3c(c2)OCO3)cc1	x	x	x	6%	-1%	x
Cc1ccc(/C=C2\CCC(C3CCCC3)C2=O)cc1 (stereo not drawn)	56*	61*	259%	-3%	8%	-4%
O=C(COc1ccc(/C=N/NC(=O)c2cccnc2)cc1)Nc1ccccc1	29*	25	15%	5%	14%	-5%
COc1ccc(NC(=O)C2CCCC2)cc1	10	22	29%	7%	-8%	u
Cc1cc([N+](=O)[O-])cc2c1NC(=O)C2(O)N1CCCCCC1 (stereo not drawn)	-3	-15	-1%	-19%	-2%	10µM*
CC(C)NCC(O)COc1ccc(CCOCC2CC2)cc1 (stereo not drawn)	-2	-8	13µM*!	-23%	-3%	3.4µM*!
Cc1ccc2c(c1)-c1c(cnn1CC(=O)O)CO2	1	-2	9%	1%	-2%	u
CN(CCC#N)C(=O)COC(=O)c1cccnc1Nc1ccccc1F	16*	21	-10%	0%	2%	25%
FC(F)Sc1ccc(NC(=S)NCC2CCCCC2)cc1	14	92	x	-32%	57%	-105%
O=C(CN1C(=O)C2(OCCCO2)c2ccccc21)NCc1ccccc1	1	-10	-3%	7%	14%	71%
COc1ccc(/C=N/NC(=O)C(=O)N2CCCCCC2)cc1	14	21	8%	0%	-1%	u
COc1ccc2ncc(S(=O)(=O)c3ccccc3)c(N3CCC4(CC3)OCCO4)c2c1	0	3	8.3µM*	-59%	-6%[11.6 µM]	u
C=CCn1c(SCC(=O)N2CC(C)OC(C)C2)nnc1-c1ccncc1 (stereo not drawn)	x	x	-4%	6%	6%	7%
